Records with an inconclusive call do not appear. Unmarked numbers belong to inactive results. Unless noted, calls come from the whole dose curve; as a rule, active = well fitted inhibition curve with a large enough effect; inconclusive = small, poorly fitted or top-dose-only effect; inactive = no such curve, though single readings can be large or run the other way.
experiment: S16 Schwann cell PMP22 intronic element firefly luciferase assay (AID 624032); conditions: S16 rat Schwann cells, PMP22 element FLuc, 24 h; series mostly up to 57.5 µM; activity change, negative = inhibition: at the top concentration;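 note: plate controls were DMSO for no effect and PTC124 positive control mean for full effect; nearly all actives have a fitted effect of over 30% in size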
Method in brief: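 Luciferase reporter of PMP22 intronic-element expression in stably transfected S16 rat Schwann cells, read by ONE-Glo luminescence after 24 h compound exposure at 37 C. Activity scaled between DMSO (0%) and positive-control PTC124; concentration-effect curves quality-classified.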

Row | Structure (SMILES) | activity change, negative = inhibition
1 | C[C@H](N)[C@H](O)c1cccc(O)c1 | -13.9% [at 25.7 µM]
2 | Cn1c(=O)c2c(ncn2CC2OCCO2)n(C)c1=O | -17.1%
3 | O=C1NC(=O)[C@@]2(CCOc3ccc(F)cc32)N1 | -15.9%
4 | CC(C)(C)C(=O)NCCCC(=O)O | 21.7%
5 | O=C(O)COc1nn(Cc2ccccc2)c2ccccc12 | 28.6%
6 | CC(C)c1c(C(=O)Nc2ccccc2)c(-c2ccccc2)c(-c2ccc(F)cc2)n1CC[C@@H](O)C[C@@H](O)CC(=O)O | -10.2%
7 | CC(=O)c1ccc2c(c1)N(CCCN(C)C)c1ccccc1S2 | -23% [at 25.7 µM]
8 | O=c1cc[nH]c(=O)[nH]1 | -0.348%
9 | OCC(O)CN1CCN(c2ccccc2)CC1 (configuration not stated) | 0.828%

experiment: S16 Schwann cell PMP22 intronic element beta-lactamase assay (AID 624044; calls by dose curve;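 note: 0% = DMSO and -100% = potassium clavulanate positive control; nearly all actives have a fitted effect of over 15% in size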); conditions: S16 rat Schwann cells, PMP22 element beta-lactamase FRET, 24 h; series mostly up to 38.3 µM; ratio activity, negative = inhibition: at the top concentration
Method in brief: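 Rat S16 Schwann cells with beta-Lac driven by a PMP22 intronic element, compound-treated 24 h at 37 °C. LiveBLAzer FRET B/G read: 460 nm normalized to potassium clavulanate vs DMSO; 535 nm FRET as viability; concentration-effect curves classified.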

Row | Structure (SMILES) | ratio activity, negative = inhibition
10 | O=C(O)CC(O)C(=O)O (configuration not stated) | -4.18%
11 | C[C@H](N)[C@H](O)c1cccc(O)c1 | 0.708% [at 17.1 µM]
12 | OCC(O)CN1CCN(c2ccccc2)CC1 (configuration not stated) | 4.97%

— PubChem BioAssay (NCATS)
